# Bioassay records as filed in PubChem.
# Hits are enriched below; roughly 7.6% of the tested compounds scored in any of these assays.
# KB-V1 cytotox: KB-V1 MDR subline cytotoxicity; KB-V1 MDR cells viability, CellTiter-Glo, 72 h; Potency, µM (highest dose often 46.1 µM), most hits filed as cytotoxic; 3.4% of 400,000 active; AID 1347076; also: nearly all actives have a fitted effect of over 60% in size
#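 Cells of the MDR subline KB-V1 are plated, dosed with compound at multiple concentrations, and incubated 72 h at 37 degrees C; CellTiter-Glo is then added and luminescence read after 10 min.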
# KB-3-1 cytotox: KB-3-1 parental cell cytotoxicity. 1.4% of 400,000 active. AID 1347075. KB-3-1 viability, CellTiter-Glo ATP luminescence, 72 h. Potency, µM (titrated, usually from 46.1 µM), hits mostly cytotoxic; also: nearly all actives have a fitted effect of over 60% in size
#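 Screening of KB-3-1 cells (DMEM, 10% FBS, phenol-red free) ran from lowest to highest compound concentration; after 72 h at 37 °C viability was read luminescently and curves fitted.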
# KCNH2 WT inh: inhibitors of human wildtype KCNH2 potassium channel; Q12809; U2OS, BacMam KCNH2, thallium flux FluxOr; stronger effect = lower value; activity change, % at 1.84 µM; 0.37% of 340,000 active;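 active = maximum activity change below -70%; inconclusive = maximum activity change between -70% and -50%; inactive = maximum activity change above -50%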
# Target sequence (Q12809 whole entry, looked up): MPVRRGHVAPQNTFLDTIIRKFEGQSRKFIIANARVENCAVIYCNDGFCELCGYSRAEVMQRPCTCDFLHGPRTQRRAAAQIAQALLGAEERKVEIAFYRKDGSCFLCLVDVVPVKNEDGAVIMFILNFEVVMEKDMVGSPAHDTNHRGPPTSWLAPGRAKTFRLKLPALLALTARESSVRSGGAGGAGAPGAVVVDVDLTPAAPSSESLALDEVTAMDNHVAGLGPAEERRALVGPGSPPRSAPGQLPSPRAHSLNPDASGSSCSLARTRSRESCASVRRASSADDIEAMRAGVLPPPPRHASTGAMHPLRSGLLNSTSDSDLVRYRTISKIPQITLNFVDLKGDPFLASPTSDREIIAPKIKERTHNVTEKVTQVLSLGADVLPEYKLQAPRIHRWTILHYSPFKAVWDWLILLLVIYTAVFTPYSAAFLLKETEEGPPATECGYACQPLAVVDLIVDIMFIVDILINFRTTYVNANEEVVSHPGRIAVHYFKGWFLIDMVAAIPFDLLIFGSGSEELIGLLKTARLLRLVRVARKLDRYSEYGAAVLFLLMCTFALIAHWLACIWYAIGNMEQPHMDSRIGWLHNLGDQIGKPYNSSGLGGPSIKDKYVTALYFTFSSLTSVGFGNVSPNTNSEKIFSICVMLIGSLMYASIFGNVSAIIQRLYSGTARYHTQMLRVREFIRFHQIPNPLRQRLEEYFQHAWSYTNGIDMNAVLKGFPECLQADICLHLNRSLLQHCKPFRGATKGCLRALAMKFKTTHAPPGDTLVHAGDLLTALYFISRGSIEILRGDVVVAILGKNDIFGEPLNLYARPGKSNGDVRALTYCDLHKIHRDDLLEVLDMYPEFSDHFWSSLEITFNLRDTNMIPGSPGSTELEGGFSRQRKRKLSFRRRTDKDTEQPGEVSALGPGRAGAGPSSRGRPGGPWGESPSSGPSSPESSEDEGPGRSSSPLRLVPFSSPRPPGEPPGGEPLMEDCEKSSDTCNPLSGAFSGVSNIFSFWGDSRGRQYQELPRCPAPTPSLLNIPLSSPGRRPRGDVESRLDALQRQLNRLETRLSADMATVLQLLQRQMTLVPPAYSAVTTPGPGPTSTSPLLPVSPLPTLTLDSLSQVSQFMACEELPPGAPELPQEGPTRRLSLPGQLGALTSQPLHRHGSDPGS
#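 U2OS cells transduced with wild-type KCNH2 virus are loaded with FluxOr dye for 45 min, and thallium flux is measured in kinetic reads before and after stimulation buffer. Rate constants are normalized to DMSO controls.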
# SW480 rerep: inducers of DNA re-replication in SW480 colon cancer cells; 1.8% of 340,000 active; Potency, µM (highest dose often 46.1 µM), most hits filed as activators; AID 624297; SW480 DNA re-replication, Hoechst DNA content imaging, 48 h; also: nearly all actives have a fitted effect of over 55% in size
#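 DNA re-replication was detected as more nuclei of elevated Hoechst intensity after 48 hr exposure to compound (23 nL pinned per well of 250 cells).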
# MCF10A rerep: DNA re-replication induction in MCF 10a cells; MCF 10A DNA re-replication, Hoechst nuclear intensity, 48 h; Potency, µM (highest dose often 46.1 µM), usual class: activators; 2.9% of 350,000 active; AID 624296; also: nearly all actives have a fitted effect of over 50% in size
# KCNH2 3.1 inh: KCNH2 3.1 (human) potassium channel inhibition | AID 720553 | 0.95% of 340,000 active | U2OS KCNH2 3.1, thallium flux FluxOr; stronger effect = lower value | activity change, % (tested at about 1.8 µM);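 active = maximum activity change below -70%; inconclusive = maximum activity change from -70% to -50%; inactive = maximum activity change above -50%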;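 also: thallium influx rate constant from kinetic fluorescence after stimulation buffer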
#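 Measured as rate of thallium-driven FluxOr signal in transduced U2OS cells carrying the 3.1 channel, read kinetically for 2 min upon stimulation; values are rate constants scaled to DMSO control wells.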
# Numbers stand for hits; – = inactive; ? = inconclusive; · = no result given; ! = repeats disagree. Unless noted, calls follow the shape of the dose curve; as a rule, active = well fitted curve in the direction sought with a large enough effect; inconclusive = small, poorly fitted or top-dose-only effect, or another doubt; inactive = no such curve, though single readings can be large; an effect the other way counts as inactive or inconclusive.
SMILES,KB-V1 cytotox,KB-3-1 cytotox,KCNH2 WT inh,SW480 rerep,MCF10A rerep,KCNH2 3.1 inh
CC(C)NC(=O)Nc1ccc2c(c1)C(=O)N([C@H](C)CO)C[C@H](C)[C@@H](CN(C)Cc1ccc(C(F)(F)F)cc1)OCCCC[C@H](C)O2,–,?,–,·,·,–
CCOc1ccc(Cl)cc1-c1cc(C(=O)Nc2ccc(OC)nc2)[nH]n1,–,–,·,·,·,·
O=C1CC(c2cccc([N+](=O)[O-])c2)c2cc3c(cc2N1)CCC3 (stereo not given),?,?,–,?,?,–
CCCCN1CC(O)=C(c2nc3ccccc3[nH]2)C1=N,–,–,–,–,?,–
CCCc1ncc(C(O)c2cccc(OC)c2OC)n1C (stereo not given),–,–,–,–,–,–
Cc1ccc(C)c(S(=O)(=O)N2CCN(C(=O)Cc3sc(C)nc3-c3ccc(F)cc3)CC2)c1,23µM,?,–,–,–,–
CC(=O)c1ccc(S(=O)(=O)N2CCN(S(=O)(=O)c3ccccc3C(F)(F)F)CC2)cc1,–,–,–,–,–,–
O=C(Nc1ccc2oc(-c3ccccc3Cl)nc2c1)c1cncc(Br)c1,5.17µM,?,–,?,16.4µM,–
CCOc1ccccc1OCC(=O)N/N=C(\C)Cc1ccc(OC)cc1,?,?,–,8.2µM,?,–
CCOCCCn1c(SCC(=O)Nc2ccc(NC(C)=O)cc2)nc2ccccc2c1=O,?,–,–,–,–,–
O=C(N/N=C/c1cc(Cl)ccc1O)c1ccccc1Br,?,?,–,6.5µM,–,–
Cc1ccc(C)c(NC(=O)CSc2nnc(-c3ccccc3)o2)c1,–,–,–,–,–,–
COc1cc(C2C3=C(CCCC3=O)Nc3[nH]n(-c4ccccc4)c(=O)c32)cc(OC)c1OC (stereo not given),–,–,–,–,–,–
CCC(CC)C(=O)Nc1cccc(-c2nc3cccnc3s2)c1C,–,–,·,·,·,·
O=C/C(=C\Nc1ccccn1)c1nc2ccccc2o1,–,–,–,?,21µM,–
Cc1ccc2cc(C(c3nnnn3CC3CCCO3)N3CCCC4(CCCCC4)C3)c(=O)[nH]c2c1 (stereo not given),15µM,–,–,–,–,–
Cc1cc(Nc2cccc([N+](=O)[O-])c2)n2c(nc3ccccc32)c1C#N,3.26µM,5.17µM,–,?,6.31µM,–
Cc1c(C(=O)NCc2ccccc2Cl)sc2ncnc(N(C)C3CCCCC3)c12,?,21µM,·,·,·,·
O=C(Nc1cccc2cccnc12)c1cccc([N+](=O)[O-])c1,–,–,–,–,–,–
COc1ccccc1NC(=O)c1cnc(Nc2ccccc2OC)c2ccccc12,9.2µM,18µM,–,2.8µM,?,–
Cc1cccc(N=C2NC(=O)/C(=C/c3cccn3C)S2)c1,5.8µM,?,–,?,?,–
COc1ccc(CCN2C(=O)CSC2=S)cc1OC,5.8µM,6.5µM,–,15µM,12µM,–
COc1cccc(C(=O)C(C#N)=C(SC)SC)c1,–,–,–,?,?,–
CCOc1cc(C#N)c(NC(=O)c2cccnc2)cc1OCC,?,0.65µM,–,5.2µM,3.7µM,–
C#CCOCCOCCOCCNc1nc(N2CCN(C(=O)CCCCCCCCCCNC(=O)Cn3cc(C[C@@H](C)O)nn3)CC2)nc(N2CCN(C(=O)CCCCCCCCCCNC(=O)[C@H](CCCN=C(N)N)n3cc(C[C@@H](C)CC)nn3)CC2)n1,?,?,–,–,–,–
SMILES,KB-V1 cytotox,KB-3-1 cytotox,KCNH2 WT inh,SW480 rerep,MCF10A rerep,KCNH2 3.1 inh
COc1ccc(N(C)S(=O)(=O)c2cccc(C(=O)Nc3ccc(N4CCOCC4)cc3)c2)cc1,15µM,?,–,?,–,–
COc1ccc(CN2C(=O)c3ccccc3C(/C=N/OCc3ccc(Cl)cc3)C2=O)cc1 (stereo not given),?,?,–,?,–,–
COc1ccc(C2=CC(c3c(C)nn(-c4ccccc4)c3Cl)n3nnnc3N2)cc1OC (stereo not given),21µM,16µM,–,?,?,–
CCOC(=O)C1CCN(C(=O)c2ccccc2)C(CC)C1=O (stereo not given),20.6µM,–,–,–,–,–
O=c1[nH]c(=O)n(C2OC(CO)C(O)C2O)cc1F (stereo not given),20.6µM,20.6µM,–,1.03µM,?,–
OCCSc1nc(-c2ccccc2)nc2c1CCC2,–,–,–,–,–,–
COC(=O)CCc1c(C)c(C(=O)c2cc(OC)c(OC)c(OC)c2)c2ccccn12,–,–,–,10.3µM,?,–
N=c1c(C(=O)NC2CCCCC2)cc2c(=O)n3ccccc3nc2n1Cc1ccccc1,–,–,–,9.2µM,2.6µM,–
Nc1sc(-c2ccccc2)cc1-c1n[nH]c(=S)n1C1CCCCC1,–,?,–,3.3µM,3.3µM,–
COc1ccc(CC(=O)NNC2=Nc3cccc4cccc2c34)cc1OC,–,–,–,?,–,–
CC[C@@H]1C(c2cccc(Cl)c2)=NN(c2ccc(Br)cc2)[C@H]1C(=O)N1CCOC1=O,–,–,–,10µM,1.3µM,–
CSc1nnc(C)c(/C=C/Nc2ccc(F)cc2F)n1,?,–,–,–,18µM,–
Cc1ccc2c(c1)S/C(=C\c1cccc[n+]1C)N2CCO,?,?,–,–,–,–
CCOc1ccc(Br)cc1C1=NN(C(C)=O)C(c2ccc([N+](=O)[O-])s2)O1 (stereo not given),–,?,–,8.2µM,?,–
O=C(COC(=O)c1ccc(S(=O)(=O)NCc2ccco2)cc1)NC1CCCCCC1,–,–,–,–,–,–
CCc1ccc(CNC(=O)c2ccc3nc(SCc4ccc(F)cc4)n(C)c3c2)cc1,–,–,·,·,·,·
CCN(CC)c1ccc2cc(S(=O)(=O)c3ccc(C)cc3)c(=O)oc2c1,–,–,–,3.3µM,2.6µM,–
NC(=S)NNC(=O)Nc1cccc(Cl)c1,–,–,–,–,–,–
CN(NC(=O)COc1ccccc1)C1=NS(=O)(=O)c2ccccc21,–,–,–,–,?,–
O=S(=O)(Nc1ccc2oc(-c3ccccc3)nc2c1)c1ccccc1,–,–,–,?,20.6µM,–
COc1ccc(C(C)=O)cc1CSc1nnc(Nc2c(C)cccc2C)s1,–,–,–,–,–,–
